Like-named read-outs stand apart in the source and are kept apart here.
How the values were obtained:
Set-up in all cases: species or system human, MV4-11 + K-562 + COLO205 + SK-N-BE2 + OVCAR-8
ACVR1B = details: read-out: apparent Kd, compound concentrations: 100 nM and 1000 nM (sheet 'Samples'), n = 1
CSNK1A1 = details: read-out: apparent Kd; compound concentrations: 100 nM and 1000 nM (sheet 'Samples'), CATDS: 4.4417171665787201E-2; n = 1
CSNK1D = details: read-out: apparent Kd, compound concentrations: 100 nM and 1000 nM (sheet 'Samples'), n = 1
CSNK1E = details: read-out: apparent Kd, compound concentrations: 100 nM and 1000 nM (sheet 'Samples'), n = 1
DDR1 = details: read-out: apparent Kd; compound concentrations: 100 nM and 1000 nM (sheet 'Samples'), CATDS: 4.5461807893970897E-2; n = 1
DDR2 = details: read-out: apparent Kd; compound concentrations: 100 nM and 1000 nM (sheet 'Samples'), CATDS: 4.1041053531745197E-2; n = 1
GAK = details: read-out: apparent Kd; compound concentrations: 100 nM and 1000 nM (sheet 'Samples'), CATDS: 5.7317399451807E-2; n = 1
MAPK10 = details: read-out: apparent Kd; compound concentrations: 100 nM and 1000 nM (sheet 'Samples'), CATDS: 0.179195319148265; n = 1
MAPK11 = details: read-out: apparent Kd; compound concentrations: 100 nM and 1000 nM (sheet 'Samples'), CATDS: 5.6945469434317497E-2; n = 1
MAPK14 = details: read-out: apparent Kd, compound concentrations: 100 nM and 1000 nM (sheet 'Samples'), n = 1
MAPK8 = details: read-out: apparent Kd; compound concentrations: 100 nM and 1000 nM (sheet 'Samples'), CATDS: 5.2366017866035799E-2; n = 1
MAPK9 = details: read-out: apparent Kd; compound concentrations: 100 nM and 1000 nM (sheet 'Samples'), CATDS: 0.113637290114738; n = 1
MAPKAPK2 = details: read-out: apparent Kd, compound concentrations: 100 nM and 1000 nM (sheet 'Samples'), n = 1
NLK = details: read-out: apparent Kd, compound concentrations: 100 nM and 1000 nM (sheet 'Samples'), n = 1
RIPK3 = details: read-out: apparent Kd, compound concentrations: 100 nM and 1000 nM (sheet 'Samples'), n = 1
SIK3 = details: read-out: apparent Kd, compound concentrations: 100 nM and 1000 nM (sheet 'Samples'), n = 1
AGPS = details: read-out: apparent Kd; compound concentrations: 100 nM and 1000 nM (sheet 'Samples'), CATDS: 9.4477869255485902E-2; n = 1
ILK = details: read-out: apparent Kd; compound concentrations: 100 nM and 1000 nM (sheet 'Samples'), CATDS: 9.8525851125826097E-2; n = 1
MDN1 = details: read-out: apparent Kd; compound concentrations: 100 nM and 1000 nM (sheet 'Samples'), CATDS: 9.4286494514119495E-2; n = 1
TESK2 = details: read-out: apparent Kd, compound concentrations: 100 nM and 1000 nM (sheet 'Samples'), n = 1
ACVR2B = details: read-out: apparent Kd; compound concentrations: 100 nM and 1000 nM (sheet 'Samples'), CATDS: 3.61499985403008E-2; n = 1
BUB1 = details: read-out: apparent Kd; compound concentrations: 100 nM and 1000 nM (sheet 'Samples'), CATDS: 2.9368799543599802E-2; n = 1
CIT = details: read-out: apparent Kd; compound concentrations: 100 nM and 1000 nM (sheet 'Samples'), CATDS: 3.19087660473499E-2; n = 1
EPHA1 = details: read-out: apparent Kd; compound concentrations: 100 nM and 1000 nM (sheet 'Samples'), CATDS: 4.4029751359189198E-2; n = 1
FLT3 = details: read-out: apparent Kd; compound concentrations: 100 nM and 1000 nM (sheet 'Samples'), CATDS: 4.1263088221053297E-2; n = 1
FRK = details: read-out: apparent Kd; compound concentrations: 100 nM and 1000 nM (sheet 'Samples'), CATDS: 4.1342549308714401E-2; n = 1
FYN = details: read-out: apparent Kd; compound concentrations: 100 nM and 1000 nM (sheet 'Samples'), CATDS: 3.5075113560986498E-2; n = 1
PKN3 = details: read-out: apparent Kd; compound concentrations: 100 nM and 1000 nM (sheet 'Samples'), CATDS: 8.07286972312308E-2; n = 1
PTK6 = details: read-out: apparent Kd; compound concentrations: 100 nM and 1000 nM (sheet 'Samples'), CATDS: 4.3994171841747899E-2; n = 1
RET = details: read-out: apparent Kd; compound concentrations: 100 nM and 1000 nM (sheet 'Samples'), CATDS: 0.126907733860845; n = 1
RIPK2 = details: read-out: apparent Kd; compound concentrations: 100 nM and 1000 nM (sheet 'Samples'), CATDS: 0.22838556729877599; n = 1
SLK = details: read-out: apparent Kd; compound concentrations: 100 nM and 1000 nM (sheet 'Samples'), CATDS: 3.3087406541094599E-2; n = 1
TGFBR1 = details: read-out: apparent Kd; compound concentrations: 100 nM and 1000 nM (sheet 'Samples'), CATDS: 6.0050656716600502E-2; n = 1
TGFBR2 = details: read-out: apparent Kd; compound concentrations: 100 nM and 1000 nM (sheet 'Samples'), CATDS: 8.5809969501024E-2; n = 1

## NC(=O)c1ccc2c(-c3ccnc(NCCCO)n3)c(-c3ccc(F)cc3)nn2c1 [GW581744X]
ACVR1B; CATDS: 5.1726105609422098E-2
  potency estimated from few doses: 678 nM
CSNK1A1
  potency estimated from few doses: 1210 nM
CSNK1D; CATDS: 0.12647868619351901
  potency estimated from few doses: 70.3 nM
CSNK1E; CATDS: 7.8439067124282905E-2
  potency estimated from few doses: 202 nM
DDR1
  potency estimated from few doses: 1100 nM
DDR2
  potency estimated from few doses: 1740 nM
GAK
  potency estimated from few doses: 485 nM
MAPK10
  potency estimated from few doses: 38 nM
MAPK11
  potency estimated from few doses: 495 nM
MAPK14; CATDS: 0.23382543991059199
  potency estimated from few doses: 25.3 nM
MAPK8
  potency estimated from few doses: 651 nM
MAPK9
  potency estimated from few doses: 86.9 nM
MAPKAPK2; CATDS: 0.15591620581864199
  potency estimated from few doses: 48 nM
NLK; CATDS: 5.1907933882023798E-2
  potency estimated from few doses: 670 nM
RIPK3; CATDS: 4.0216087331075998E-2
  potency estimated from few doses: 1940 nM
SIK3; CATDS: 4.1962261561680501E-2
  potency estimated from few doses: 1560 nM

## CN1CCN(CCCNc2nccc(-c3c(-c4ccc(F)cc4)nn4cc(C(F)(F)F)ccc34)n2)CC1 [GW621581X]
ACVR1B; CATDS: 0.17734677143715399
  potency estimated from few doses: 667 nM
AGPS
  potency estimated from few doses: 2190 nM
CSNK1D; CATDS: 0.11827296398223
  potency estimated from few doses: 1330 nM
CSNK1E; CATDS: 9.3377022470402096E-2
  potency estimated from few doses: 2250 nM
ILK
  potency estimated from few doses: 1970 nM
MAPK14; CATDS: 0.13638952707170801
  potency estimated from few doses: 1020 nM
MAPKAPK2; CATDS: 0.13321456142161001
  potency estimated from few doses: 1070 nM
MDN1
  potency estimated from few doses: 2200 nM
TESK2; CATDS: 9.9817052034954598E-2
  potency estimated from few doses: 1910 nM

## Nc1ncnc2c1ncn2-c1cccc(F)c1 [SKF-97560]
ACVR1B; CATDS: 5.4958812802740099E-2
  potency estimated from few doses: 352 nM
ACVR2B
  potency estimated from few doses: 987 nM
BUB1
  potency estimated from few doses: 2060 nM
CIT
  potency estimated from few doses: 1490 nM
CSNK1D; CATDS: 4.1820376814662601E-2
  potency estimated from few doses: 661 nM
CSNK1E; CATDS: 3.1298508243452101E-2
  potency estimated from few doses: 1600 nM
EPHA1
  potency estimated from few doses: 581 nM
FLT3
  potency estimated from few doses: 684 nM
FRK
  potency estimated from few doses: 681 nM
FYN
  potency estimated from few doses: 1080 nM
MAPK14; CATDS: 3.4547137011971901E-2
  potency estimated from few doses: 1140 nM
MAPKAPK2; CATDS: 3.21088228610018E-2
  potency estimated from few doses: 1450 nM
NLK; CATDS: 0.113621067973222
  potency estimated from few doses: 94.9 nM
PKN3
  potency estimated from few doses: 168 nM
PTK6
  potency estimated from few doses: 582 nM
RET
  potency estimated from few doses: 80 nM
RIPK2
  potency estimated from few doses: 34.9 nM
RIPK3; CATDS: 3.6654773493518103E-2
  potency estimated from few doses: 948 nM
SIK3; CATDS: 2.9281323909689301E-2
  potency estimated from few doses: 2090 nM
SLK
  potency estimated from few doses: 1310 nM
TESK2; CATDS: 3.8437234907131197E-2
  potency estimated from few doses: 828 nM
TGFBR1
  potency estimated from few doses: 293 nM
TGFBR2
  potency estimated from few doses: 151 nM

Reference: PMC11062922 (Nature Chemical Biology, 2023)
